The test addresses rat Gamma-HydroxyButyrate Receptor (GHB), Tspan17 (gene 306771) (UniProt Q4V8E0). The test is described as follows: NVS_GPCR_rGHB: NovaScreen (NVS) G Protein-Coupled Receptor Assay for rat Gamma-HydroxyButyrate Receptor (GHB). The protocol: NVS_GPCR_rGHB is a biochemical, single-readout assay that uses extracted gene-proteins from Rat forebrain in a tissue-based cell-free assay. Measurements were taken 1 hour after chemical dosing in a 48-well plate.NVS_GPCR_rGHB is one of one assay component(s) measured or calculated from the NVS_GPCR_rGHB assay. It is designed to make measurements of radioligand binding, a form of binding reporter, as detected with scintillation counting signals by Filter-based radiodetection technology.Data from the assay component NVS_GPCR_rGHB was analyzed into 1 assay endpoint. This assay endpoint, NVS_GPCR_rGHB, was analyzed in the positive analysis fitting direction relative to DMSO as the negative control and baseline of activity. Using a type of binding reporter, loss-of-signal activity can be used to understand changes in the binding as they relate to the gene Tspan17. Furthermore, this assay endpoint can be referred to as a primary readout, because the performed assay has only produced 1 assay endpoint. To generalize the intended target to other relatable targets, this assay endpoint is annotated to the gpcr intended target family, where the subfamily is metabotropic glutamate receptor.
Binding assays used specific radioligands (tritiated, iodinated) with non-radioactive competitive displacement ligands in agonist or antagonist protocols (as indicated) and various reference compounds and inhibitors to titrate specific binding to receptors and transporters. Most enzyme assays (CYPs, kinases, phosphatases, proteases, HDACs) used recombinant protein and specific substrates (fluorescence mostly, some colorimetric and radioactive) and inhibitors, followed by a biochemical separation of substrate and product. All assays for the biochemical HTS were initially run in duplicate at a single concentration (10 uM for CYP450 assays and 25 uM for all others). Assay-chemical combinations meeting a pre-defined threshold (e.g., 30% inhibition and other criteria defined below) were then run in singleton concentration-response format with maximum concentration of 20 uM for CYPs and 50 uM for all others. Each assay was run with positive and negative controls, and concurrent controls on every plate. The follow-up (secondary) screen tested active chemical-pairs in concentration series, as well as a few additional assays not tested in the primary screen, some selected negative inactives, and several cases re-run in the concentration series for confirmatory purposes.

Inconclusive results are not listed. Calls of active or inactive are those of the source. Rule for the calls: active = hit-call score of the fitted dose curve at least 0.9, where 1 is the maximum; inconclusive = response in the unintended direction; inactive = score below 0.9.

rat Gamma-HydroxyButyrate Receptor (GHB), Tspan17 (gene 306771), sequence (Q4V8E0 whole entry, looked up): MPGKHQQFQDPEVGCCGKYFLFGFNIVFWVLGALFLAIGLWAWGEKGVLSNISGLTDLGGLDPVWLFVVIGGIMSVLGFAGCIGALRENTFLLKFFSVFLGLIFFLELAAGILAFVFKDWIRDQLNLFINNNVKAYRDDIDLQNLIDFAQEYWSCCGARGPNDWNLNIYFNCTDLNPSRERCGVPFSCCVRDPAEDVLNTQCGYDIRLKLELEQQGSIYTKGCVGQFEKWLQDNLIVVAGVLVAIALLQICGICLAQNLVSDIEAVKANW

As to `Cn1c(=O)cc(Oc2ccc(F)cc2F)c2cnc(NCC(C)(C)O)nc21`, the AC50 (usually the concentration giving half of the maximal activity seen) was 0.166 µM (active).

As to `O=C(O)c1cccc(N(Cc2cccnc2)c2ccc(OC(F)F)c(OC(F)F)c2)c1`, the result was inactive.

In the case of `Cc1cccc(Nc2cc(Cl)nc(SCC(=O)O)n2)c1C`, the AC50 was 19.2 µM (active).

On to `COC(=O)CSc1cc(N=c2sc(=O)n3n2CCCC3)c(F)cc1Cl`, for which the result was inactive.

These data come from PubChem BioAssay AID2283302 (EPA ToxCast).
